Bioassay records from PubChem.
PolyA inhibitor: inhibitors of polyadenylation in S. cerevisiae. 0.02% of 300,000 active. AID 1875. S. cerevisiae SKY197-pL101 polyadenylation reporter, beta-gal luminescence; efflux-impaired pdr1/pdr3 knockout yeast; score 100 = 6 SD above DMSO. activity score, % at 12 µM;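 active means lowest replicate activity score at least 50, where 100 means six control SD above control mean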;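 further: yeast exposed to compound for 9 h at 30 °C; higher score means more reporter readthrough which indicates perturbed polyadenylation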
IDE cell inh: inhibits human insulin-degrading enzyme in HEK cells; P14735; FAbetaB cleavage, fluorescence polarization; inhibition, % at 5.59 µM; 0.41% of 320,000 active;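 active means percent inhibition above the average of all tested compounds plus 3 SD, set per screening campaign, cut at about 16% in these data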;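 further: IDE supplied by intact live HEK cells; FP after avidin binding of uncleaved biotin substrate so inhibition keeps polarization high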
IDE act: boosts human insulin-degrading enzyme activity in HEK cells | P14735 | FAbeta-B cleavage, fluorescence polarization; 0% vehicle, 100% cell-free pure enzyme wells | activation, % at 5.96 µM | 0.073% of 340,000 active | AID 493087;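 active means activation above the mean of all tested compounds plus 3 SD, set per screening campaign, cut at about 17% in these data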
CaV13 ICDI inh: Disruptors of the CACNA1D IQ motif to Ca2+-dependent inactivation inhibitor domain association, primary screening, Förster resonance energy transfer in intact living … | HEK cells, CFP/YFP FRET ICDI-IQ, plate reader, 10 min; percent FRET-ratio fall versus neutral wells | inhibition, % at 12.3 µM | 0.098% of 340,000 active | AID 743397;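 active means mean replicate inhibition of at least 30% and at least 1% of replicates passing that level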
PfM18AAP inh: blocks P. falciparum M18 aspartyl aminopeptidase; 1.2% of 290,000 active; inhibition, % at 7.35 µM; recombinant PfM18AAP, H-Glu-NHMec fluorogenic cleavage;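 active means inhibition above the campaign mean inhibition over all tested compounds plus 3 SD, cut at about 28% in these data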
ALR H2O2 inh: human ALR oxidase inhibition via reduced H2O2. AID 485317. purified ALR, DTT oxidation, H2O2 HRP-luminol luminescence. inhibition, % (concentration not given with the values). 3.8% of 290,000 active;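 active means mean replicate inhibition above about 79%, with every replicate also reaching it, limit read from the data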
Target sequence (P55789 whole entry, looked up): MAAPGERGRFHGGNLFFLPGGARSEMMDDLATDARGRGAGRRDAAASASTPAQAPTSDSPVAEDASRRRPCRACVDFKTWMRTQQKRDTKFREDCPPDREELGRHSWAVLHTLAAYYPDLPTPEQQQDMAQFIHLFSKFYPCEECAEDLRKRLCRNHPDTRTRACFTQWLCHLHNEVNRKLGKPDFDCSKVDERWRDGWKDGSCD
A number is an active result; 0 = inactive; - = no result given. Only some compounds are listed: those with a hit (about 4.1% of all), similar ones and a draw of the others.

SMILES	PolyA inhibitor	IDE cell inh	IDE act	CaV13 ICDI inh	PfM18AAP inh	ALR H2O2 inh
CN(C)C(=O)CCc1ccc2c3c([nH]c2c1)[C@]1(C)[C@@H](C(=O)N2CCCCC2)C[C@H](CC(=O)NCC24CC5CC(CC(C5)C2)C4)C(=O)N1CC3	-	-	0	0	-	-
COc1ccc(NC(=S)Nc2ncccc2C)c(OC)c1	0	0	0	0	0	99
CN(C)c1ccc(C(=S)N2CCN(c3ccccc3)CC2)cc1	0	0	0	0	0	99
CCOc1ncccc1C(=O)Nc1nc(SC)ns1	0	0	0	0	0	0
COc1ccc(N2CCN(C(=O)[C@H](Cc3c[nH]c4ccccc34)NC(C)=O)CC2)cc1	0	0	0	0	0	98.3
CC(C)c1ccc(S(=O)(=O)/N=C2/C=C(Sc3ncn[nH]3)C(=O)c3ccccc32)cc1	-	0	0	-	30.6	0
O=C(NCCO)N1c2ccccc2Sc2ccccc21	0	0	0	0	0	0
CCOC(=O)c1c(/N=C/c2cc(C)ccc2O)sc2c1CCN(C)C2	0	0	0	0	0	97.8
N#Cc1ccccc1Sc1ccccc1C(=O)NCC(c1ccco1)N1CCCC1 (stereo unspecified)	0	0	0	0	-	0
COc1ccccc1NC(=O)C(Sc1ccccc1)c1ccccc1 (stereo unspecified)	0	0	0	0	0	84.2
COc1cccc2c(=O)c3c(cnn3C)n(C)c12	0	0	0	35	0	0
O=C(Nc1ccccc1)c1ccc(=O)[nH]n1	0	0	0	0	0	0
COc1ccccc1S(=O)(=O)Cc1ccc(C(=O)N2CCN(c3ccc(C)cc3)C(C)C2)o1 (stereo unspecified)	0	0	0	0	0	0
COc1ccc(Nc2nc(Nc3ccc(OC)cc3)nc(-n3[nH]c(=O)c(C)c3C)n2)cc1	0	0	0	0	0	84
CCCc1cc(=O)[nH]c(SCC(=O)Nc2nc(-c3ccccc3)cs2)n1	0	0	0	0	0	99
CCOc1ccc2[nH]c(=S)[nH]c2c1	0	0	0	-	0	-
Cc1ccc(S(=O)(=O)N(C)CC(=O)Nc2ccccc2N2CCCC2)cc1	-	0	0	0	-	82.5
Cc1c(NC(=O)c2ccccc2)c(=O)n(-c2ccccc2)n1C	0	0	0	-	0	0
CC(O)c1nc2ccccc2n1CC(=O)N1CCN(c2ccccc2)CC1 (stereo unspecified)	0	0	0	0	0	0
Cc1cc(=O)[nH]c(SCC(=O)c2ccc(C(C)C)cc2)n1	0	0	0	0	0	98
COc1ccccc1N1CCN(S(=O)(=O)c2ccccc2)CC1	0	0	0	0	0	98
COc1ccc(N2CCOCC2)c(NC(=O)c2cccs2)c1	0	0	0	0	0	0
S=C(NCCN1CCOCC1)Nc1ccc(Cl)cc1Cl	0	0	0	0	0	95
N/C(=N\O)c1ccc(Oc2ccccc2Cl)c([N+](=O)[O-])c1	0	0	0	0	0	98
Cc1cc(N2CC(C(=O)Nc3nccs3)CC2=O)ccc1C(C)C (stereo unspecified)	0	0	0	-	0	0
SMILES	PolyA inhibitor	IDE cell inh	IDE act	CaV13 ICDI inh	PfM18AAP inh	ALR H2O2 inh
CCC(=O)N1CCN=C1SCc1cccc(C(F)(F)F)c1	0	0	0	0	0	99
O=S(=O)(Nc1ccc(N2CCCCC2)cc1)c1cccc2cccnc12	0	0	0	-	0	98
CCc1ccc2nc3n[nH]c(N)c3cc2c1	0	0	0	0	0	90.2
CCCOc1ccc(CNC(=S)NCc2ccc(OC(C)C)cc2)cc1	0	0	0	0	0	-
Cc1cc(-c2n[nH]c(=S)n2/N=C/c2ccccc2[N+](=O)[O-])n[nH]1	0	0	0	0	0	94.9
C=CCc1ccc(O)c(-c2ccc(O)c(CC=C)c2)c1	0	0	0	-	0	98
CC1=C/C(=N\OS(=O)(=O)c2ccccc2)C(C)=CC1=O	-	0	0	-	0	99
COc1cc(C(=O)NCc2nnc(SCC(=O)Nc3c(C)cc(C)cc3C)o2)cc(OC)c1OC	0	0	0	0	0	0
CC1(C)CC(=O)C(CC(=O)NC2CCCc3ccccc32)C(=O)C1 (stereo unspecified)	0	0	0	0	0	0
COc1ccc(N2CCC(CNC(=O)Nc3cccc(OC)c3)C2)cc1 (stereo unspecified)	0	0	0	0	0	82.0
Cc1ncccc1C(=O)N1CCCC(c2cc(C(=O)Nc3ccc(C(C)(C)C)cc3)no2)C1 (stereo unspecified)	-	-	-	0	-	-
CCOC(=O)c1ccc(NC2c3ccccc3C(=O)N2c2cccnc2)cc1 (stereo unspecified)	0	0	0	0	0	0
Cc1ccccc1NCC(=O)N/N=C\C=C\c1cccc([N+](=O)[O-])c1	0	0	0	0	0	-
S=C(NCCc1ccccc1)Nc1ccc(Nc2ccccc2)cc1	0	0	0	0	0	98
C=CCn1c(C)cc(C(=O)COC(=O)c2ccc3c(c2)NC(=O)CS3)c1C	0	0	0	-	0	98
Cn1c(SCC(=O)N2CCCC2)nnc1-c1cnccn1	0	0	0	0	0	0
Cc1ccsc1-c1nc(CSCC(=O)N2CCN(c3ccccc3)CC2)c(C)o1	0	0	0	0	0	89
Cc1ccc2sc(N3CCN(C(=O)C4=COCCO4)CC3)nc2c1C	0	0	0	0	-	0
CCN1CCN(C(=O)CCc2nnc(CCc3ccccc3OC)o2)[C@@H](C)C1=O	0	0	0	0	0	0
Nc1ccc(Cc2ccc(N)c(O)c2)cc1O	-	-	0	0	0	-
Cc1ccc(N=C(NO)c2nonc2N)cc1	0	0	0	0	0	92
Cc1cc(Br)cn2c(Cc3ccsc3)c(-c3ccco3)nc12	-	-	-	0	-	-
COc1ccc(C2c3[nH]c4ccccc4c3C[C@H]3C(=O)N(c4ccccc4C(=O)N4CCC[C@H]4C(=O)O)C(=O)N23)cc1 (stereo partly specified)	0	0	0	-	0	98
O=C(CCC(=O)N1CCN(Cc2ccccc2)CC1)Nc1nnc(C2CCCCC2)s1	0	0	0	0	0	0
Cc1ccc(NC2=NCC(=O)N2Cc2cccs2)cc1C	0	0	0	0	0	0
Cc1ccc(NC(=O)CNC(=O)c2cccs2)c(O)c1	0	0	0	0	-	0
COc1ccc(N2CCN(CC(=O)N3N=CCC3c3ccccc3)CC2)cc1 (stereo unspecified)	0	0	0	0	0	83.9
O=C(O)c1cccc(Nc2nc(Nc3ccccc3)nc(N3CCCC3)n2)c1	0	0	0	0	0	94.5
Cc1occc1-c1nnc(-c2cc([N+](=O)[O-])cc([N+](=O)[O-])c2)o1	0	0	-	0	0	0
O=C(NNC(=S)NC(=O)c1ccc(F)cc1)c1cccnc1	0	0	0	0	0	98
